Bioassay records as filed in PubChem BioAssay.
Most compounds without a hit are left out; they make up all but 0.49% or so of the library.
Chronic BCR inh: qHTS Assay to Find Inhibitors of Chronic Active B-Cell Receptor Signaling; ABC-DLBCL IkBa-CBG/CBR reporter, luminescence ratio, 4 h; Potency, µM (titrated, usually from 46.1 µM), for the others: at the highest dose activity change, negative = inhibition, hits mostly inhibitors; hit rate 0.05% among 340,000; AID 493014, 2011; active = well fitted inhibition curve with a large enough effect in the signal ratio, with a control signal flat, not every such curve was filed as active; inconclusive = small, poorly fitted or top-dose-only effect, or effect the other way, or a change in a side signal; the % refers to the signal ratio;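 also: potency is read from the fitted curve at half-maximal effect; plate controls were basal doxycycline-induced cells for no effect and cells given 10 µM MG132 for full effect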
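Compounds up to 46 uM were incubated four hours with TMD8 cells whose green CBG68 luciferase is fused to IkappaBalpha; red CBR luminescence normalised the signal, and concentration-effect curves were fitted to fusion, red and ratio data.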
CCT modulator: High-Throughput Screening for Modulators of Cytosolic Chaperonin Activity | hit rate 0.3% among 360,000 | activity change, % (no concentration beside the values), hits read low | purified chaperonin ATPase assay, HTRF ADP detection, 30 min; in the data active = activity change below about -30%; also: % is scaled to controls: 0 for no effect and ±100 for the full control effect
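ATPase activity: ADP formed was measured by HTRF Transcreener (665/615 nm ratio) after 30 min at 37 deg C with 10 uM ATP. Compounds screened at one 76 uM concentration against 40 or 20 nM TRiC in Tris pH 7.4/KCl/MgCl2/DTT buffer.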
TCR act: Activators of T cell receptors: qHTS campaign. primary human leukocytes, anti-CD3, IL-2 HTRF, 48 h. Potency, µM (series often up to 9.22 µM), inactives show at the top dose activation of IL-2 secretion, most hits filed as activators. 330,000 tested, under 10 active. AID 504894, 2011; also: % of control where 0% means no effect
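Primary human leukocytes incubated 48 hr with anti-CD3 beads plus compound, without co-stimulation. Secreted IL-2 measured by HTRF (europium cryptate/d2 anti-IL-2 pair, 320 nm excitation, 665 nm emission).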
ASM inhibitor: Inhibitors of Secretory Acid Sphingomyelinase (S-ASM): qHTS; Sphingomyelin phosphodiesterase (Homo sapiens), P17405; placental ASM, HMU-PC fluorogenic substrate, 60 min; Potency, µM (titrated, usually from 57.5 µM), for the others: top-dose activity change, negative = inhibition, hits mostly inhibitors; hit rate 0.006% among 340,000; also: potency is read from the fitted curve at half-maximal effect
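Human placenta-derived ASM enzyme was preincubated with compound for 10 minutes at room temperature, then given fluorogenic substrate HMU-PC0 (9 uM final) for 60 minutes at 37 °C; a pH 10 stop preceded fluorescence reading at Ex 386/Em 447 nm.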
Tb PFK inh: qHTS Assay to Find Inhibitors of T. brucei phosphofructokinase. hit rate 0.17% among 330,000. Potency, µM (doses to about 57.5 µM), without a hit: top-dose activity, negative = inhibition, most hits filed as inhibitors. ATP-dependent 6-phosphofructokinase (Trypanosoma brucei brucei), O15648. T. brucei PFK, ADP-Glo luminescence;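 also: potency is read from the fitted curve at half-maximal effect; 0% = uninhibited 1x PFK enzyme wells and -100% = no-enzyme wells; nearly all actives have a fitted effect of over 60% in size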
Target sequence (O15648 whole entry, looked up): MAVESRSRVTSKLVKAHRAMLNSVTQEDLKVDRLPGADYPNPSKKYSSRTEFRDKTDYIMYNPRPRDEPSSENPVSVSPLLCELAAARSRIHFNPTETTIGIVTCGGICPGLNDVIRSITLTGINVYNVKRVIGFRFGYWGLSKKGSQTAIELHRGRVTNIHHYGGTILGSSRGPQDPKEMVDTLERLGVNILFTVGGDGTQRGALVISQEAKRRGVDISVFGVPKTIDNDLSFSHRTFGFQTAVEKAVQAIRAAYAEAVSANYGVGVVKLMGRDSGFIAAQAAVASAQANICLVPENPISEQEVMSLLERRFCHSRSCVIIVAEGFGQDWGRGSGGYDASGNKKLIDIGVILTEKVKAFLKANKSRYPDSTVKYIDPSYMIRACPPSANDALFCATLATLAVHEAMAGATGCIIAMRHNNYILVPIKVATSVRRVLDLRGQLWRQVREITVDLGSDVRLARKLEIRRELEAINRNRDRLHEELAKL
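PFK 1.25 nM, F6P 0.5 mM, ATP 0.1 mM, 0.1 M TEA pH 8.0, 5 mM MgCl2, 0.01% Tween20, 0.1% BSA; 45 min RT. ADP-Glo readout. qHTS titration up to 57 uM; curves fitted, compounds curve-classed.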
Numbers without * were called inactive; ? = inconclusive; . = not tested or not shown; [ ] = remark or other dose. Unless noted, calls follow the shape of the dose curve; as a rule, active = well fitted curve in the direction sought with a large enough effect; inconclusive = small, poorly fitted or top-dose-only effect, or another doubt; inactive = no such curve, though single readings can be large; an effect the other way counts as inactive or inconclusive.

SMILES	Chronic BCR inh	CCT modulator	TCR act	ASM inhibitor	Tb PFK inh
O=C(Nc1ccnn1C1CCN(C(=O)Cc2cccc(Cl)c2)CC1)C1CC1	0%	0	3%	-1%	0%
O=C(NCc1ccc(F)cc1)c1cc(Sc2ccc(F)cc2F)nc2ccccc12	-6%	.	.	.	.
O=C1C=C(Nc2ccc(Cl)cc2Cl)CC(c2ccco2)C1 (stereo unspecified)	13µM*	0	7%	1%	-1%
COc1ccc(-c2cc(C(=O)N3CCN(c4ncccn4)CC3)c3ccccc3n2)cc1OC	0%	-60*	5%	58%	-6%
COc1ccc(-c2cccc(C(=O)Nc3cccc(C(=O)O)c3)c2)cc1	?	-79*	-3%[46.1 µM]	2%	-3%
CCN(CC)S(=O)(=O)c1ccc(C)c(NC(=O)COc2ccc3c(C)cc(=O)oc3c2)c1	-11%	-1	-4%[46.1 µM]	0%	7%
COc1cc(Br)cc(C=Nc2cccc(C(F)(F)F)c2)c1O	?	-31*	10%[46.1 µM]	2%	-6%
COc1ccc(CC(=O)NCc2ccc3c(c2)CCN3C(=O)c2ccc(C)cc2)cc1OC	13%	.	.	.	.
COc1cccc(N2CCN(S(=O)(=O)c3cc(-c4cc(C)no4)ccc3C)CC2)c1	4%	.	.	.	.
Cc1c(-c2ccccc2)nc2ccccc2c1C(=O)OCC(=O)Nc1ncc(C(F)(F)F)cc1Cl	3%	-53*	-1%[46.1 µM]	-6%	-1%
CCCNC(=O)COC(=O)c1cc(C)nc2ccccc12	2%	-2	-1%	-5%	2%
CCOc1ccccc1NS(=O)(=O)c1ccc(-c2cnc(C3CC3)o2)cc1	?	-1	4%	0%	-7%
CCOc1ccc(NC2=C(Cl)C(=O)N(C3CCCCC3)C2=O)cc1	2%	-32*	-7%[46.1 µM]	0%	-4%
Cc1ccc(S(=O)(=O)Oc2ccc(/C=C(/NC(=O)c3ccccc3)C(=O)Nc3ccccc3)cc2)cc1	3%	-67*	-10%	3%	6%
Cc1[nH]c(=O)[nH]c(=O)c1Cc1cccc2ccccc12	?	-37*	1%	3%	8%
Cc1ccc(CCNC(=O)c2ccc(CNS(=O)(=O)c3ccc(F)cc3)cc2)cc1	12%	.	.	.	.
COc1ccc(OC)c(/C=N/NC(=O)c2[nH]nc3c2CCc2ccccc2-3)c1	?	-2	3%[46.1 µM]	251%	5%
CC1CCCCN1CCNC(=O)C1CCN(S(=O)(=O)c2cccc3nsnc23)CC1 (stereo unspecified)	0%	-34*	0%	3%	2%
CN1CCN(C(c2ccccn2)c2cc(Cl)c3cccnc3c2O)CC1 (stereo unspecified)	7.1µM*	-3	-6%	4%	-12%
CCCc1cc(=O)oc2cc(C)cc(OCC(=O)NC(Cc3ccc(Cl)cc3)C(=O)O)c12 (stereo unspecified)	3%	1	-4%	12%	0%
O=C(NCc1nnc(SCc2ccccc2)n1-c1ccc(F)cc1)C12CC3CC(CC(C3)C1)C2	?	-68*	8%[46.1 µM]	-3%	-4%
CC(C)n1nc(C(=O)Nc2ccc(-n3cnnn3)cc2)c2ccccc2c1=O	?	-31*	-7%[46.1 µM]	-3%	2%
COc1ccc(-c2cnc3c(NC(C)=O)cc(-c4cccc(C(=O)N(C)C)c4)cn23)cc1OC	.	-33*	.	.	.
FC(F)(F)c1cccc(-c2ccn3ncnc3n2)c1	-5%	-56*	1%	0%	-8%
COc1cc(NC(=O)N2CCNC2=O)cc(C(=O)Nc2cccc(C(F)(F)F)c2)c1	18µM*	-1	-2%	-21%	-10%
SMILES	Chronic BCR inh	CCT modulator	TCR act	ASM inhibitor	Tb PFK inh
O=C(O)C[C@@H]1C(=O)O[C@@H]2C(COC(=O)c3cc(O)c(O)c(O)c3)O[C@@H](OC(=O)c3cc(O)c(O)c(O)c3)[C@@H](OC(=O)c3cc(O)c(O)c4c3[C@H]1[C@H](O)C(=O)O4)[C@H]2OC(=O)c1cc(O)c(O)c(O)c1 (stereo partly specified)	?	.	.	.	1.5µM*
Cc1cccc(NC(=O)CSc2nc(=O)n(Cc3ccncc3)c3c2CCC3)c1C	-1%	.	.	.	.
CC1CCN(C(C(=O)Nc2ccc3c(c2)OCO3)c2ccccc2)CC1 (stereo unspecified)	12%	-84*	1%	10%	-2%
CCCCNC(=O)CSc1nc2cc3c(cc2c(=O)n1CCCC(=O)NCc1ccc2c(c1)OCO2)OCO3	3%	.	.	.	.
COc1ccc(C(=O)N=C2SC3CS(=O)(=O)CC3N2c2ccc(N(C)C)cc2)cc1OC (stereo unspecified)	1%	-60*	0%	158%	-3%
CCOc1ccc(S(=O)(=O)Nc2ccc(O)c(Sc3ncn[nH]3)c2)cc1	0%	-38*	-6%[46.1 µM]	7%	-12%
O=C(NCc1nnc(SCc2ccccc2)n1-c1ccccc1)C12CC3CC(CC(C3)C1)C2	7%	2	-4%[46.1 µM]	1%	-2%
CC(C)N1C(=O)/C(=C\c2nc3ccccc3c(=O)[nH]2)c2ccccc21	?	-1	-2%[46.1 µM]	32µM*	?
Cc1onc(-c2ccccc2Cl)c1C(=O)Oc1cc(F)cc(F)c1	10%	.	.	.	.
CC(O)(c1cccc(F)c1)c1nc(-c2ccncc2)cs1 (stereo unspecified)	.	-31*	.	.	.
CC(=O)N1CCc2c(sc3c2c(=O)n(-c2cccc(Cl)c2)c(=O)n3Cc2ccc(F)cc2Cl)C1	-6%	.	.	.	.
O=c1c2ccccc2oc2ccc(-c3ccc4[nH]ccc4c3)cc12	.	2	0%	-9%	.
O=C(Nc1cc(Cl)cc(Cl)c1)c1cc(S(=O)(=O)N2CCC3(CC2)OCCO3)ccc1F	0%	.	.	.	.
Cn1cccc1C(=S)N=P(C1CCCCC1)(N1CCOCC1)N1CCOCC1	1%	-52*	-19%	-2%	2%
O=C(N/N=C/c1cc2c(cc1Br)OCO2)c1ccccn1	?	-2	3%	3%	2%
CCc1cccc(NC(=O)CSc2ncccc2C(=O)Oc2ccccc2Cl)c1	-2%	.	.	.	.
O=C1C2=C(C(=O)c3ccccc31)C1O[C@](CCCCN3C(=O)c4ccccc4C3=O)(Cc3ccccc31)O2	?	.	.	.	4%[11.5 µM]
N#Cc1cc(Oc2cccc3cccnc23)c(-n2nnc3ccccc32)cc1C#N	7.9µM*	0	1%	-1%	-8%
CC(C)OC(=O)Nc1ccc(Oc2c(F)c(F)c(F)c(F)c2F)cc1	4%	-76*	11%	3%	-6%
OC(c1ccccc1)(c1nc(-c2cccc(C(F)(F)F)c2)cs1)C(F)(F)F (stereo unspecified)	.	0	.	.	.
CC1(C)CC(=O)C2=C(C1)NC(SCC(=O)Nc1ccccc1)=C(C#N)C2c1ccco1 (stereo unspecified)	?	0	-5%	34%	2%
COc1ccc(C(=O)NC(=S)Nc2nc(C)c(C(=O)N(C)C)s2)cc1	23%	-2	3%	-2%	2%
COc1ccccc1-n1ncc2c(=O)[nH]c(SCC(=O)Nc3ccc(Cl)cc3)nc21	-16%	.	.	.	.
CN(C)c1ccc(C(c2nnnn2C(C)(C)C)N2CCc3ccccc3C2)cc1 (stereo unspecified)	3%	.	.	.	-3%
COc1ccccc1/C=C/CN1CCC(Oc2cc(C(=O)NC3CC3)ccc2OC)CC1	-2%	-34*	-1%	-1%	0%
O=C(Nc1c(F)cc(F)cc1Br)c1ccco1	-1%	-101*	.	2%	-1%
Cc1ccc(Nc2nc(C)cc(C)n2)c(C(=O)O)c1	4%	.	.	.	.
